Results reported in PubChem BioAssay (EPA / NIEHS).
Calls of active or inactive are those of the source. How the source made its calls: active means hit-call score of the fitted dose curve at least 0.9, where 1 is the maximum; inactive means score below 0.9.

Each molecule was assayed on Interleukin-8 (IL8), CXCL8 (gene 3576) (assay: BSK_LPS_IL8: BioMAP Diversity Plus: LPS Assay for Interleukin-8 (IL8) Biomarker Activity (AID 2283078)). Settings: primary human HUVEC with PBMC; actives raise or lower the signal.
Experimental: BSK_LPS is a cell-based, multiplexed-readout assay that uses umbilical vein endothelium and peripheral blood mononuclear cells, a human vascular primary cell co-culture, with measurements taken at 24 hours after chemical dosing in a 96-well plate.BSK_LPS_IL8 is an assay component measured in the BSK_LPS assay. It measures IL-8 antibody related to regulation of gene expression using ELISA technology.Data from the assay component BSK_LPS_IL8 was analyzed into 1 assay endpoint. This assay endpoint, BSK_LPS_IL8, was analyzed with bidirectional fitting relative to DMSO as the negative control and baseline of activity. Using a type of binding reporter, gain or loss-of-signal activity can be used to understand changes in the signaling as they relate to the gene CXCL8. Furthermore, this assay endpoint can be referred to as a primary readout, because this assay has produced multiple assay endpoints where this one serves a signaling function. To generalize the intended target to other relatable targets, this assay endpoint is annotated to the cytokine intended target family, where the subfamily is interleukins.
The levels of cell surface (or secreted, indicated by the prefix "s") biomarker endpoints were measured by ELISA. Overt cytotoxicity to cells in confluent adherent cultures (all systems other than the BT system) was assessed by measuring total protein levels using sulforhodamine B (SRB) staining in parallel cultures at the time of biomarker measurements, indicated as SRB endpoints. For proliferation assays for adherent cell types, individual cell types are cultured at sub-confluence and relative cell numbers quantified by SRB staining at time points optimized for each system (48 h: 3C and CASM3C systems; 72 h: BT and HDF3CGF systems; 96 h: SAg system). SRB was performed by staining cells with 0.1% SRB after fixation with 10% TCA and reading wells at 560 nm.Viability and proliferation of PBMC (T cells) was quantified by Alamar Blue reduction for the SAg and BT systems. For PBMC viability (referred to as PBMC Cytotoxicity within the assay endpoint names), cells were plated (75,000/well in a 96-well plate) and then chemical samples added for 1 h before addition of activators, SEB and TSST-1 (20 ng/mL final concentration each). Cells were incubated for 90 h. Then, Alamar Blue (20 uL/well) (Invitrogen, Cat DAL1100) was added for 6 h, and the plates were read with a fluorescence microplate reader at 546/580 nm (excitation/emission). For PBMC proliferation, cells were plated and activated as above but incubated for only 16 h prior to addition of Alamar Blue. Plates were read after 6 h.
Nc1cc([N+](=O)[O-])ccc1O was tested, and the outcome was “inactive”.
CC(C)c1ccc(C(C)C)cc1 was tested, and the outcome was “inactive”.
NCCNCCN was tested, and the outcome was “inactive”.
c1ccc2c(c1)c1cccc3ccc4cccc2c4c31 was tested, and the outcome was “inactive”.
For N#Cc1ccc(CC(=NNC(=O)Nc2ccc(OC(F)(F)F)cc2)c2cccc(C(F)(F)F)c2)cc1, the outcome was “inactive”.
With CNC[C@H](O)c1cccc(O)c1 the outcome was “inactive”.
O=C1OC2(c3cc(Br)c(O)c(Br)c3Oc3c2cc(Br)c(O)c3Br)c2c(Cl)c(Cl)c(Cl)c(Cl)c21 was tested, and the AC50 was 13.2 µM (active).
With O=C=NC1CCC(CC2CCC(N=C=O)CC2)CC1 (stereo not given) the outcome was “inactive”.
In the case of CCCCC(CC)COC(=O)/C=C\C(=O)OCC(CC)CCCC (stereo not given), the outcome is reported as “inactive”.
With Cc1cc(C2(c3cc(C)c(O)cc3C)OS(=O)(=O)c3ccccc32)c(C)cc1O the outcome was “inactive”.
In the case of Cc1ccc2n[nH]nc2c1, the outcome is reported as “inactive”.
OC1OC[C@@H](O)[C@H](O)[C@H]1O (stereo not given in full) was tested, and the outcome was “inactive”.
With BrC1CCC(Br)C(Br)CCC(Br)C(Br)CCC1Br (stereo not given) the outcome was “inactive”.
With C=CCOC(=O)CCC1CCCCC1 the outcome was “inactive”.
For CCCCCCCCCC=O, the outcome was “inactive”.
With Cc1ccc(Nc2ccc(O)c3c2C(=O)c2ccccc2C3=O)cc1 the outcome was “inactive”.
Cc1ccc(O)c(C(C)(C)C)c1 was tested, and the AC50 was 29.6 µM (active).
With O=[N+]([O-])c1cc(C(F)(F)F)ccc1Cl the outcome was “inactive”.
In the case of CC1CCC(C(C)CS)CC1S (stereo not given), the outcome is reported as “inactive”.
CCCCC/C=C/C=C/C=O was tested, and the AC50 was 32.6 µM (active).
In the case of O=P(c1ccccc1)(c1ccccc1)c1ccccc1, the outcome is reported as “inactive”.
With O=C(O)c1cn(C2CC2)c2cc(N3CCNCC3)c(F)cc2c1=O the outcome was “inactive”.
In the case of O=C(O)c1cn(-c2ccc(F)cc2)c2cc(N3CCNCC3)c(F)cc2c1=O, the outcome is reported as “inactive”.
CC(=O)O[C@]1(C(C)=O)CC[C@H]2[C@@H]3C[C@H](C)C4=CC(=O)CC[C@]4(C)[C@H]3CC[C@@]21C was tested, and the outcome was “inactive”.
With C[C@H]1C[C@@H]2[C@H]([C@@H](O)C[C@@]3(C)[C@H]2CC[C@]3(O)C(=O)CO)[C@@]2(C)C=CC(=O)C=C12 the outcome was “inactive”.
For C=C[Si](OCC)(OCC)OCC, the outcome was “inactive”.
With CN(CCOc1ccc(CC2SC(=O)NC2=O)cc1)c1ccccn1 (stereo not given) the outcome was “inactive”.
With CCn1c2ccccc2c2cc(N)ccc21 the outcome was “inactive”.
CC(=O)/C=C/C1=C(C)CCCC1(C)C was tested, and the outcome was “inactive”.
For CCCCCCCCCCCCCCCCCC(=O)OCC(CC)CCCC (stereo not given), the outcome was “inactive”.
In the case of CC(=O)Nc1ccccc1O, the outcome is reported as “inactive”.
C#C[C@]1(O)CC[C@H]2[C@@H]3CCC4=Cc5oncc5C[C@]4(C)[C@H]3CC[C@@]21C was tested, and the outcome was “inactive”.
With CC(C)Oc1ccccc1O the outcome was “inactive”.
With CC(=O)[C@H]1CC[C@H]2[C@@H]3CC=C4C[C@@H](O)CC[C@]4(C)[C@H]3CC[C@]12C the outcome was “inactive”.
For OC[C@H]1O[C@H](O[C@]2(CCl)O[C@H](CCl)[C@@H](O)[C@@H]2O)[C@H](O)[C@@H](O)[C@H]1Cl, the outcome was “inactive”.
c1ccc2sc(SN(C3CCCCC3)C3CCCCC3)nc2c1 was tested, and the outcome was “inactive”.
In the case of CCC(=O)OCc1ccccc1, the outcome is reported as “inactive”.
With O=C(O)C[C@H](O)C[C@H](O)/C=C/c1c(C2CC2)nc2ccccc2c1-c1ccc(F)cc1 the AC50 was 0.992 µM (active).
With COc1cc(C=O)ccc1OC(=O)C(C)C the outcome was “inactive”.
CC1COc2ccccc2N1C(=O)C(Cl)Cl (stereo not given) was tested, and the outcome was “inactive”.
